Only a selection was taken, and hits are over-represented in it overall.
RE007 growth inh: less growth of the S. pombe RE007 Vpr strain; S. pombe RE007 Vpr strain, BacTiter-Glo ATP luminescence, 24 h; Potency, µM (titrated, usually from 92.2 µM), most hits filed as inhibitors; 360,000 compounds, 0.21% hits; active = well fitted falling curve with a large enough effect; inconclusive = small, poorly fitted or top-dose-only effect; inactive = no such curve, though single readings can be large or run the other way; note: nearly all actives have a fitted effect of over 50% in size
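Fission yeast RE007 carrying one integrated HIV-1 vpr copy, seeded at OD 0.01 in PMG+AL medium with 23 nL pinned compound. Grown 24 h at 30 degrees; viability read by BacTiter-Glo luminescence after 5 min.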
FBPA Giardia inh: Giardia lamblia aldolase inhibition | Potency, µM (doses to about 59.6 µM), usual class: inhibitors | 290,000 compounds, 0.71% hits | purified Giardia FBPA | A8B2U2 | AID 2451; note: nearly all actives have a fitted effect of over 55% in size
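Giardia FBPA (40 nM reagent) was preincubated 10 min at RT with compound (up to 57.5 uM final), then substrate plus GAPDH/TPI/NAD/arsenate coupling system with diaphorase/resazurin was added; resorufin fluorescence (525/598 nm) was read after 20 min.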
LmPK inhibitor: LmPK (Leishmania mexicana) enzyme inhibition; 290,000 compounds, 0.37% hits; Q27686; AID 1721; purified LmPK, Kinase-Glo ATP luminescence, 1 h; Potency, µM (top dose mostly 57.5 µM), most hits filed as inhibitors
Target sequence (Q27686 whole entry, looked up): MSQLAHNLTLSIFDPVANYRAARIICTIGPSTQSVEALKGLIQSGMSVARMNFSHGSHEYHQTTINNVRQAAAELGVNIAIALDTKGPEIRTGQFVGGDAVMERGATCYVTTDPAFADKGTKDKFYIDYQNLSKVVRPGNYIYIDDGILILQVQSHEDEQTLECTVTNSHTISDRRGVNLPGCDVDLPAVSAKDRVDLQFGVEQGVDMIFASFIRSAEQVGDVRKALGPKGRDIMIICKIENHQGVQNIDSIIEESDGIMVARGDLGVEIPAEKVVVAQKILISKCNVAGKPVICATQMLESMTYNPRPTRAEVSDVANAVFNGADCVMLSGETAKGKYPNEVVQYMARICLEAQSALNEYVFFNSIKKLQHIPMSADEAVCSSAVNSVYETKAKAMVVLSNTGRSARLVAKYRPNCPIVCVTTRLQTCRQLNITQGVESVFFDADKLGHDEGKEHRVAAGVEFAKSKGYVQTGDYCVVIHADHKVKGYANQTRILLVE
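Pyruvate kinase activity monitored as ATP production (luciferase luminescence). Conditions: 0.1 nM enzyme, 0.5 mM PEP, 0.1 mM ADP, 1 h, RT; normalized against uninhibited and no-enzyme wells.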
Shiga inhibitor: inhibitors of Shiga toxin in Vero cells; Vero cells, Shiga toxin protein synthesis inhibition reporter; inhibition, % at 38.7 µM; 290,000 compounds, 9.2% hits; in the data active = inhibition mostly above about 28%, no sharp cut-off; inactive = mostly below about 43%
TbPYK inhibitor: T. brucei pyruvate kinase inhibition; TbPYK enzyme, Kinase-Glo Plus ATP luminescence, 45 min; Potency, µM (titrated, usually from 76.8 µM), most hits filed as inhibitors; AID 624173; 410,000 compounds, 0.12% hits; note: nearly all actives have a fitted effect of over 50% in size
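Luminescent Kinase-Glo Plus end-point after 45 min room-temperature reaction of T. brucei pyruvate kinase started with 130 uM ADP (final). Buffer TEA 50 mM pH 7.2 with KCl, MgCl2, BSA, Tween-20; titration-based qHTS with fitted concentration-effect curves.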
Cycloheximide cs: counter-screen for Shiga toxin inhibitors: cycloheximide protein synthesis inhibition | 300,000 compounds, 12% hits | max response, % | AID 2314 | cell reporter, cycloheximide protein synthesis inhibition counterscreen; in the data active = max response mostly above about 13%, no sharp cut-off; inactive = mostly below about 14%; note: read at 38.3 µM for the half of the compounds with a filed dose
Numbers stand for hits. Unless noted, calls come from the whole dose curve; as a rule, active = well fitted curve in the direction sought with a large enough effect; inconclusive = small, poorly fitted or top-dose-only effect, or another doubt; inactive = no such curve, though single readings can be large; an effect the other way counts as inactive or inconclusive.

How did CNC(=S)Nc1ccc(OCc2ccccc2)cc1 do in these assays?
RE007 growth inh: inactive; FBPA Giardia inh: inactive; LmPK inhibitor: inactive; Shiga inhibitor: 48; TbPYK inhibitor: inactive; Cycloheximide cs: 44

Results for O=C(c1ccc2c(c1)OCO2)N1CCN(c2ccccc2)CC1 ?
RE007 growth inh: inactive; FBPA Giardia inh: inactive; LmPK inhibitor: inactive; Shiga inhibitor: inactive; TbPYK inhibitor: inactive; Cycloheximide cs: inactive

Results for C[C@@H]1CN([C@H](C)CO)C(=O)CCCn2nncc2CO[C@@H]1CN(C)C(=O)Nc1cccc2ccccc12 ?
RE007 growth inh: inactive; TbPYK inhibitor: inactive

How did COc1ccc(-c2ccc(SCC(=O)c3cccs3)nn2)cc1OC do in these assays?
RE007 growth inh: inactive; FBPA Giardia inh: inactive; LmPK inhibitor: inactive; Shiga inhibitor: 56; TbPYK inhibitor: inactive; Cycloheximide cs: inactive

Results for COc1ccc(CNCC(O)COc2ccc3[nH]c(=O)ccc3c2)cc1OC (stereo not given) ?
TbPYK inhibitor: inactive

Results for Cc1noc(C)c1CSc1nnc(-c2cccnc2)n1C1CCCCC1C (stereo not given) ?
RE007 growth inh: inactive; FBPA Giardia inh: inactive; LmPK inhibitor: inactive; Shiga inhibitor: inactive; TbPYK inhibitor: inactive; Cycloheximide cs: inactive

How did O=C(NCc1cccs1)c1noc2c1CCCC2 do in these assays?
RE007 growth inh: inconclusive; FBPA Giardia inh: inactive; LmPK inhibitor: inactive; Shiga inhibitor: inactive; TbPYK inhibitor: inactive; Cycloheximide cs: 14.8

How did c1ccc(CNc2cccnc2)cc1 do in these assays?
RE007 growth inh: inactive; TbPYK inhibitor: inactive

How did O=C1CCCN1CCC1CCN(C2CC(=O)N(Cc3ccc(N4CCCC4=O)cc3)C2=O)CC1 (stereo not given) do in these assays?
RE007 growth inh: inconclusive; FBPA Giardia inh: inactive; LmPK inhibitor: inactive; Shiga inhibitor: inactive; TbPYK inhibitor: inactive; Cycloheximide cs: inactive

Results for NS(=O)(=O)c1ccc(CCNc2ccnc3cc(Cl)ccc23)cc1 ?
RE007 growth inh: inactive; FBPA Giardia inh: inactive; LmPK inhibitor: inactive; Shiga inhibitor: inactive; TbPYK inhibitor: inactive; Cycloheximide cs: 32

Results for COc1ccc2c(c1)CCc1c(C(=O)NCCN3CCOCC3)noc1-2 ?
RE007 growth inh: inactive; FBPA Giardia inh: inactive; LmPK inhibitor: inactive; Shiga inhibitor: inactive; TbPYK inhibitor: inactive; Cycloheximide cs: inactive

Results for Cc1c(/C=C/C(=O)c2ccccc2O)cnn1C ?
RE007 growth inh: inconclusive; FBPA Giardia inh: inactive; LmPK inhibitor: inactive; Shiga inhibitor: active; TbPYK inhibitor: inactive; Cycloheximide cs: 71

How did O=C(Nc1cccc(Cl)c1)Nc1ccon1 do in these assays?
RE007 growth inh: inactive; FBPA Giardia inh: inactive; LmPK inhibitor: inactive; Shiga inhibitor: inactive; TbPYK inhibitor: inactive; Cycloheximide cs: inactive

How did O=c1c2ccccc2[nH]c(=S)n1-c1ccc2c(c1)OCCO2 do in these assays?
RE007 growth inh: inactive; FBPA Giardia inh: inactive; LmPK inhibitor: inactive; Shiga inhibitor: 99; TbPYK inhibitor: inactive; Cycloheximide cs: 45

Results for O=C(Nc1ccccc1)c1ccc(C(=O)Nc2ccccc2)nc1 ?
RE007 growth inh: inactive; FBPA Giardia inh: inactive; LmPK inhibitor: inactive; Shiga inhibitor: 49; TbPYK inhibitor: inactive; Cycloheximide cs: inactive

What do the screens show for `CC(C)(C)NC(=O)C(=O)NNC(=O)c1cccc(F)c1`?
RE007 growth inh: inactive; FBPA Giardia inh: inactive; LmPK inhibitor: inactive; Shiga inhibitor: inactive; TbPYK inhibitor: inactive; Cycloheximide cs: 38

How did CC(=O)Nc1cccc(NC(=O)CSc2nccn2Cc2ccccc2)c1 do in these assays?
RE007 growth inh: inactive; LmPK inhibitor: inactive; Shiga inhibitor: inactive; TbPYK inhibitor: inactive; Cycloheximide cs: inactive

What do the screens show for `COc1cc(/C=N/NC(=O)c2nnn(-c3nonc3N)c2C(C)C)ccc1O`?
RE007 growth inh: inactive; LmPK inhibitor: inactive; Shiga inhibitor: inactive; TbPYK inhibitor: inactive; Cycloheximide cs: inactive

How did COc1ccc2[nH]c3c(NCCC4=CCCCC4)ncnc3c2c1 do in these assays?
RE007 growth inh: inactive; FBPA Giardia inh: inactive; LmPK inhibitor: inactive; Shiga inhibitor: 125; TbPYK inhibitor: inactive; Cycloheximide cs: 33

How did CCC(Oc1ccccc1C)C(=O)N1CCCN(C)CC1 (stereo not given) do in these assays?
RE007 growth inh: inactive; FBPA Giardia inh: inactive; LmPK inhibitor: inactive; Shiga inhibitor: inactive; TbPYK inhibitor: inactive; Cycloheximide cs: inactive

How did O=C(NNc1ccnc2cc(Cl)ccc12)C1CCCCC1 do in these assays?
RE007 growth inh: inactive; FBPA Giardia inh: inactive; LmPK inhibitor: inactive; Shiga inhibitor: inactive; TbPYK inhibitor: inactive; Cycloheximide cs: inactive

What do the screens show for `O=C(NC(=S)N1CCCc2ccccc21)c1ccc(Cl)cc1`?
RE007 growth inh: inactive; FBPA Giardia inh: inactive; LmPK inhibitor: inactive; Shiga inhibitor: 73; TbPYK inhibitor: inactive; Cycloheximide cs: 52
